Source: PubChem
Most compounds without a hit are left out; they make up all but 12% or so of the library.
HP1b binding inh: blocks HP1-beta chromodomain binding to methylated histone tails; P83916; AlphaScreen HP1-beta / biotin-H3K9me3 peptide binding; Potency, µM (highest dose often 114 µM), for the others: at the highest dose activity change, negative = inhibition, actives largely listed as inhibitors; actives 0.56% (n = 390,000); AID 540317; further: nearly all actives have a fitted effect of over 70% in size
Target sequence (P83916 whole entry, looked up): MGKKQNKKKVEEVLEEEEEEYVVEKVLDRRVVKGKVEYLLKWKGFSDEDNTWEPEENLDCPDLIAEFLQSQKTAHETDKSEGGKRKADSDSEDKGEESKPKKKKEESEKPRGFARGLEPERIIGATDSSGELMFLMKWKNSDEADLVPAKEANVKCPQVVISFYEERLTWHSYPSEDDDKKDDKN
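AlphaScreen: HP1-beta (50 nM) preformed 30 min with biotin-H3(1-18)K9me3 peptide (50 nM) in PBS pH 7.4, 0.01% Tween-20. Compound added for 30 min at RT, then streptavidin donor/nickel chelate acceptor beads (10 ug/mL) for 30 min.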
G9a block: blocks human histone lysine methyltransferase G9a | Q96KQ7 | G9a H3K9 monomethylation, AlphaScreen, 2 h | Potency, µM (top dose mostly 102 µM), for inactives: at the highest dose activity, negative = inhibition, most hits filed as inhibitors | actives 8.8% (n = 350,000) | AID 504332; further: on the % scale 0 is the no-effect control and ±100 the full control effect; nearly all actives have a fitted effect of over 75% in size
Target sequence (Q96KQ7 913-1193 limits assumed): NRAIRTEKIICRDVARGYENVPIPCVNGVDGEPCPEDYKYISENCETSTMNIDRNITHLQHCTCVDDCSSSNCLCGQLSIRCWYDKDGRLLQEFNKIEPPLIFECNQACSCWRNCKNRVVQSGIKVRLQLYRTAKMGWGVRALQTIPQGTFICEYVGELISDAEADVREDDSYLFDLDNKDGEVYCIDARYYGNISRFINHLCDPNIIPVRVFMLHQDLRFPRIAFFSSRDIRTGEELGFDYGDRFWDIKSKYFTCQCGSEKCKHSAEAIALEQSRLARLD
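Quantitative HTS format: methyltransferase activity on a biotin-tagged H3K9 peptide is measured by AlphaScreen, using a rabbit anti-monomethyl-H3K9 antibody with streptavidin donor and anti-IgG acceptor beads. Final levels are 20 nM enzyme, 500 nM peptide, 20 uM SAM; 2 h RT.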
Sfp PPTase inh: blocks B. subtilis Sfp PPTase activity; Q9F4F7; Biochemical Sfp PPTase activity, qHTS; Potency, µM, for inactives: largest response in the series, negative = inhibition, actives largely listed as inhibitors; actives 3.5% (n = 310,000); AID 1490;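 further: the enzyme is Sfp with the accession as filed and its product quenches rhodamine fluorescence; 0% = enzyme reaction without inhibitor and -100% = no enzyme wells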
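Sfp 15 nM + cpd, 15 min RT; start w/ rhodamine-CoA 5 uM, BHQ-2-YbbR 12.5 uM (final); 50 mM Hepes pH 7.6, 10 mM MgCl2, 0.01% NP-40, 0.01% BSA; read 525/598 nm at 0 and 30 min.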
BAZ2B inh: BAZ2B (human) inhibition; AlphaScreen BAZ2B-H3K14Ac peptide displacement; Potency, µM (series often up to 114 µM), for the others: top-dose activity change, negative = inhibition, usual class: inhibitors; actives 4.4% (n = 360,000); AID 504333; further: on the % scale 0 is the no-effect control and ±100 the full control effect; nearly all actives have a fitted effect of over 60% in size
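AlphaScreen luminescence quantifies BAZ2B engagement of H3K14Ac peptide; the protein and biotinylated peptide are both at 50 nM final, buffer PBS pH 7.4 with 0.01% Tween-20, all steps at room temperature.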
TDP1 inh: TDP1 (human) enzyme inhibition. Q9NUW8. recombinant TDP1, AlphaScreen DNA substrate cleavage. Potency, µM (titrated, usually from 130 µM), for the others: top-dose activity change, negative = inhibition, hits mostly inhibitors. actives 0.28% (n = 350,000). AID 485290; further: on the % scale 0 is the no-effect control and ±100 the full control effect; nearly all actives have a fitted effect of over 40% in size
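E. coli-derived human Tdp1, 1 nM final. Cpd preinc 15 min RT; substrate 15 nM final, 5 min RT; AS bead mix 10 ug/ml final, 10 min RT. Signal loss = tyrosine-FITC cleavage. No-enzyme wells = max signal.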
JMJD2A Tudor inh: JMJD2A Tudor domain (human) inhibition; AlphaScreen JMJD2A-Tudor / H3K4me3 peptide binding; Potency, µM (doses to about 114 µM), for the others: at the top dose activity change, negative = inhibition, most hits filed as inhibitors; actives 4.4% (n = 390,000); AID 504339; further: on the % scale 0 is the no-effect control and ±100 the full control effect; nearly all actives have a fitted effect of over 50% in size
An asterisk follows results filed as active; ? = inconclusive; · = no result given; ! = not active in a repeat; [ ] = remark or other dose. The call rests on the fitted dose curve; in most records, active means well fitted curve in the direction sought with a large enough effect; inconclusive means small, poorly fitted or top-dose-only effect, or another doubt; inactive means no such curve, though single readings can be large; an effect the other way counts as inactive or inconclusive. Potency means the concentration at half of the fitted maximal effect.

SMILES	HP1b binding inh	G9a block	Sfp PPTase inh	BAZ2B inh	TDP1 inh	JMJD2A Tudor inh
COc1ccc(N/N=C(\C=N\O)C(=O)c2ccc(OC)cc2)cc1	-7.8%	50.1µM*	0.4%	39.8µM*	8.6%	?
NC1(C(=O)O)CCCC1	·	-32.6%[2.33 µM]	-10.7%	·	2.1%	·
CCOC(=O)c1ccccc1NC(=O)C(=O)Nc1ccc2nc3n(c(=O)c2c1)CCCCC3	60.1%	30.5%[59 µM]	·	35.6%	-2.5%	1.7%
COc1cc(C2/C(=C(\O)c3ccc4c(c3)CC(C)O4)C(=O)C(=O)N2CCCn2ccnc2)ccc1O (centres undefined)	22.0%	17.2%[59 µM]	18.8%	-1.9%	-2.9%	-16.4%[11.4 µM]
CCCn1c(=O)c2ccccc2n2c(SCC(=O)c3ccc(F)cc3)nnc12	·	3.0%[2.33 µM]	-10.6%	11.6%	-1.6%	·
CN(C(=S)NC(=O)C12CC3CC(CC(C3)C1)C2)c1ccc(O)cc1	10µM*	·	·	·	4.2%	50.1µM*
COC(=O)CN1C(=O)N/C(=C/c2ccc(OC)cc2)C1=O	26.6%	4.3%	17.7%	9.4%	2.7%	-17.9%
Cc1ccn(CC(=O)N/N=C/c2cc([N+](=O)[O-])ccc2O)n1	31.5%	20.0%[59 µM]	6.4%	35.5µM*	8.0%	22.4µM*
O=C(NCCN1CCN(c2cccc(Cl)c2)CC1)Nc1ccccc1C(F)(F)F	35.0%	-28.4%[59 µM]	·	-6.4%	0.0%	-29.5%
CN(C)c1ccc(C2CC(c3cccc(NS(C)(=O)=O)c3)=NN2C(=O)c2ccccc2)cc1 (centres undefined)	?	·	-3.4%	20µM*	8.5%	-24.8%[11.4 µM]
COCCCN1C2=C(C(=O)CC(C)(C)C2)C(c2ccc(OC)c(OC)c2)C2=C1CC(C)(C)CC2=O	23.4%	70.8µM*	24.7%	-16.8%	·	-11.3%
CCOC(=O)c1cc2c(ccn2C)n1Cc1ccc(Cl)cc1	-21.9%	50.1µM*	-11.5%	50.1µM*	10.6%	56.2µM*
COc1ccc(S(=O)(=O)N2CCN(C3CCN(Cc4ccccc4)CC3)CC2)cc1	-4.9%	-4.4%[59 µM]	14.2%	·	2.1%	-12.7%
Cc1c(C(=O)Nc2cccc(C(F)(F)F)c2)oc2ccc(S(=O)(=O)N(C)C3CCCCC3)cc12	28.3%	4.1%[59 µM]	·	2.7%	5.2%	-4.6%
CCn1c(COC(=O)CNC(=O)c2ccccc2)nc2cc(S(=O)(=O)N(C)C)ccc21	30.7%	-28.2%	·	4.8%	-12.9%	-7.6%
COc1ccc(C(=O)c2ccc(OC)cc2O)c(O)c1	13.4%	4.8%	14.2%	5.1%	4.9%	-0.3%
Cc1cc(Cl)cc(Cl)c1OCCOCCN(C)C	?	11.2µM*	-20.5%	?	·	6.31µM*
COC(=O)c1ccc(CN2CCN(CC=C(C)C)C(CCO)C2)cc1 (centres undefined)	40.9%	44.7µM*	13.7%	?	5.6%	5.5%
O=c1c(-c2ccc(F)cc2)nc2cncnc2n1Cc1ccccc1	·	-9.9%[0.501 µM]	-3.7%	·	·	·
CN1CCN(C(=S)NC(=O)c2ccco2)CC1	3.8%	50.1µM*	56.2µM*	?	2.6%	15.8µM*
CCOc1cc(CN2CCN(c3ncccn3)CC2)ccc1OC	?	·	-9.1%	79.4µM*	·	2.82µM*
Cc1ccc2c(c1)c1c(c(=O)n(-c3ccccc3C)c(=O)n1CC(=O)N1CCCC1)n2C	15.3%	-8.6%[59 µM]	·	-13.0%	0.0%	-10.3%
COc1cc(C2/C(=C(\O)c3ccc4c(c3)OCCO4)C(=O)C(=O)N2Cc2ccco2)ccc1O (centres undefined)	4.6%	50.1µM*	3.7%	-34.1%	1.1%	-29.0%
Clc1cccc(CN2CCc3c([nH]c4ccccc34)C2)c1	?	·	?	50.1µM*	·	20µM*
CCN(CC(=O)Nc1ccc(NC(C)=O)cc1)C(=O)c1n[nH]c(=O)c2ccccc12	32.7%	-1.4%	17.9%	-22.5%	1.8%	5.9%
SMILES	HP1b binding inh	G9a block	Sfp PPTase inh	BAZ2B inh	TDP1 inh	JMJD2A Tudor inh
CCCc1ccc(S(=O)(=O)N2CCC(c3nnnn3-c3ccc(OC)cc3)CC2)cc1	44.1%	-0.6%[59 µM]	·	5.9%	0.0%	-4.4%
Nc1cccc2cc(S(=O)(=O)O)ccc12	-8.1%[57 µM]	·	·	·	·	50.1µM*
COc1ccc(/C(C)=N/Nc2ccc(F)cc2F)c(O)c1	25.8%	2.51µM*	7.2%	-16.3%	8.9%	-14.0%
CCN(CC)CCOc1ccc(Cc2ccccc2)cc1	·	7.5%[59 µM]	79.4µM*!	·	-3.7%	·
O=C(NP(=O)(N1CCCC1)N1CCCC1)C1=C(N2CCOCC2)/C(=C/c2cccc([N+](=O)[O-])c2)CC1	-5.7%	44.7µM*	-5.7%	44.7µM*	5.4%	-25.2%
COc1ccc(-c2noc(-c3nnn(-c4ccc(C)cc4C)c3C)n2)cc1	52.0%	-2.5%[59 µM]	·	-1.3%	0.0%	-5.8%
O=C1c2ccccc2C(=O)C2OC12 (centres undefined)	·	8.91µM*	?	-14.4%	·	·
C/C(CCc1ccc2c(c1)OCO2)=N\NC(=O)c1ccccc1	-0.2%	-5.6%[59 µM]	1.2%	-0.1%	5.8%	-22.5%
COc1cccc(-c2cc(NCc3ccccc3)ncn2)c1	·	-4.1%[0.501 µM]	4.8%	·	·	·
COc1ccc2c(c1)C(c1cc(OC)c(OC)c(OC)c1)CC(=O)O2 (centres undefined)	·	11.2%	-1.5%	·	6.1%	·
CCOC(=O)c1ccc(-n2c(CCC(=O)O)ccc2-c2cccs2)cc1	?	22.4µM*	25.1µM*	?	5.3%	?
O=C1CN=C(Nc2ccccc2Cl)N1Cc1ccc2c(c1)OCO2	69.5%	?	9.3%	-8.5%	1.1%	89.1µM*
CCOC(=O)c1c(-c2ccccc2)c2cc(OC)ccc2n1CCCN(C)C	17.4%	·	-6.4%	0.6%	·	-18.7%
Cc1nnc2sc(SCC(=O)Nc3ccc(Cl)cc3)nn2c1=O	61.5%	4.9%	18.9%	39.8µM*	6.9%	?
CCCc1nc2sc3ccccc3c(=O)c2c(=O)n1Cc1ccc(OC)cc1	13.8%	·	?	-22.7%	4.1%	-5.2%
Cc1sc2ncnc(N3CCCCC3)c2c1C	34.9%	35.2%[12.7 µM]	11.7%	6.8%	-1.0%	11.3%
CC1=NN(C(C#N)c2ccc([N+](=O)[O-])cc2)C(C)(C)C1 (centres undefined)	-20.1%	?	0.5%	-36.3%	4.8%	22.4µM*
Clc1ccccc1OCCCn1ccnc1	?	25.1µM*	-6.5%	79.4µM*	·	17.8µM*
O=C(O)COCC(=O)NCc1csc2ccccc12	9.3%	50.1µM*	23.6%	1.3%	2.6%	-6.2%
